Assay results: PMC5540273 (PLoS ONE, 2017)

Tested on: CSNK1G2
Details: concentration: 1 μM, replicates: in singlicate; n = 1
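Note: KINOMEscan kinase panel screen.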

Compound | %Inh [%]
COc1cc2ncn(-c3cc(OCC4CCCO4)c(C(N)=O)s3)c2cc1OC (stereo not shown) [GSK204607] | 0
C[C@@H]1CCCCN1c1cc(-c2ccc3c(N)n[nH]c3c2)nc(N)n1 [GSK2258759] | 0
COc1ccc(C2=C(Nc3cccc(C(=O)O)c3)C(=O)NC2=O)cc1 [SB-390765] | 0
CCCc1ccc(S(=O)(=O)NC2CCN(c3ccnc(Nc4ccc(F)cc4)n3)C2)cc1 (stereo not shown) [GSK1379715] | 0
O=C(Nc1ccccc1)Nc1cccc(Oc2ccc3nccn3n2)c1 | 0
Cn1ccc2ncnc(Oc3ccc(Nc4nc5ccccc5[nH]4)cc3)c21 | 0
Cc1cccc(-c2cc(Nc3ccncc3)c3ccccc3n2)n1 [GSK223675] | 0
Cc1ccc(NC(=O)Nc2cccc(Cl)c2)cc1-c1ccc(C(=O)Nc2ccncc2)cc1 [GSK1398468] | 0
COc1ccc(CNC(=O)NC2CCN(c3ccnc(Nc4cc(OC)c(OC)c(OC)c4)n3)C2)cc1 (stereo not shown) [GSK1379748] | 0
O=S(=O)(c1ccc(-c2ccnc3[nH]ccc23)cc1)N1CCCC1 [GSK846226] | 0
COc1ccccc1-c1ccc2c(NC(=O)C3CC3)n[nH]c2n1 [SB-711239] | 5
Cl.O=C(Nc1cccc(-c2nn3ncccc3c2-c2ccnc(Nc3cccnc3)n2)c1)c1c(F)cccc1F [GSK312879] | 0
O=C(Nc1n[nH]c2nc(-c3nccs3)c(Br)cc12)C1CCCC1 [SB-742609] | 0
COc1cc(Nc2nccc(N3CCC(NC(=O)Nc4cc(C)ccc4C)C3)n2)cc(OC)c1OC (stereo not shown) [GSK1379762] | 0
CC(=O)Nc1nc2cnc(Nc3cc(NC(=O)c4cccc(CCC#N)c4)ccc3C)nc2s1 | 7
Cc1cc(N2Cc3ccccc3C2)nc(Nc2ccc(S(=O)(=O)N3CCOCC3)cc2)n1.Cl [GSK1669917] | 0
Cc1cccc(-c2nc(C)cc(Nc3ccncc3)n2)n1 [GSK257997] | 0

Compound | %Inh [%]
O=c1cc(N2CCOCC2)nc2n(Cc3cccc(Cl)c3Cl)ccn12 [GSK2286295] | 0
Cc1cc(-c2ccc3c(c2)CC[C@@H](N[C@@H](C)c2ccccc2)C3)cnc1N.Cl [GW412617] | 0
COc1ccccc1CNC(=O)c1cc(C(=O)c2ccccc2C)c[nH]1 [GSK364507] | 0
Cc1cccc(-c2nc(Nc3cccc(C(N)=O)c3)c3ccccc3n2)n1 [GW876019] | 0
Cc1csc(-c2nc(Nc3ccncc3)c3ccccc3n2)n1 [GW869640] | 9
CS(=O)(=O)c1ccc(-c2nc3n(c2-c2ccncc2)CCC3)cc1 [SKF-105942] | 0
Nc1ncnc2[nH]c(-c3ccccc3)nc12 [AH5015] | 0
Cc1cccc(-c2nc(Nc3ccncc3)c3ccccc3n2)n1 [GW855857] | 20
COC(=O)c1c(-c2ccccc2)c2cc(OC)ccc2c(=O)n1Cc1ccccc1 | 0
Cc1c(Cn2ccn3c(=O)cc(N4CCOCC4)nc23)cccc1C(F)(F)F [GSK2289044] | 5
COc1ccc(Nc2nccc(-c3cccc(NC(=O)c4cc5cc(F)ccc5[nH]4)c3)n2)cc1 [GSK1229782] | 17
O=C(O)COc1ncnc2cc(-c3ccc4[nH]ncc4c3)sc12 | 10
Cc1ccc(-c2cc(-c3c[nH]nc3-c3ccccn3)ccn2)cc1 [GW684088] | 22
Cc1c(O)cccc1Nc1ccnc2ccc(C(F)(F)F)cc12.Cl [GW466413] | 0
CS(=O)(=O)c1ccc(-c2c(-c3ncn[nH]3)sc(N3CCOCC3)c2C#N)cc1 | 0
Fc1cccc(COc2nnc(-c3ccc4c(c3)CCO4)o2)c1 | 4
COc1cc2ncnc(Nc3ccc4nc(-c5ccccc5)[nH]c4c3)c2cc1OC.Cl [GW282450] | 0
